Active and inactive are the calls of the source.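 The calls were made as follows: active = relative FRET score above 0.01, or acceptor fluorescence over 30% below the sample-well median; inactive = the rest.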
molecular target: Protein Rev (Human immunodeficiency virus type 1 group M subtype B (isolate WMJ22)) (UniProt P05866); test: disruptors of Rev peptide-RRE RNA complex – biochemical, FRET, acceptor and relative FRET calls, confirmation (AID 837); settings: Fl-Rev peptide / Cy5-RRE RNA FRET, 1536-well; at 8 µM;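 also: relative FRET combines rise in Cy5 acceptor with fall in fluorescein donor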
Sequence (P05866 whole entry, looked up): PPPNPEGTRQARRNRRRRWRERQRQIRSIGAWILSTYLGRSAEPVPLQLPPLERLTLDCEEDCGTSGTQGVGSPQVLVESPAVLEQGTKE

Structure (SMILES) | outcome
COc1ccc(CCC(C)NCCc2ccccc2)cc1 (stereo not given) | inactive
c1ccc(C(OCCN2CCNCC2)c2ccccc2)cc1 | inactive
CNCC(O)c1cccc(OC(=O)c2ccccc2C)c1 (stereo not given) | inactive
CC(NC1CCCCC1)C(O)C12CC3CC(CC(C3)C1)C2 (stereo not given) | inactive
OC(Cc1ccccc1)(c1ccccc1)C1CN2CCC1CC2 (stereo not given) | inactive
Cc1ccc(-c2nc(N(C)C3CCN(C)CC3)c3ccccc3n2)cc1 | inactive
COc1ccc(CCNC(C)CCc2ccc(OC)cc2)cc1 (stereo not given) | active
COc1ccc(CCNCc2ccc(SC)cc2)cc1 | inactive
CN1C2CCC1CC(OC(=O)c1cc(Cl)cc(Cl)c1)C2 (stereo not given) | inactive
CC1CCC(NCCc2ccc3c(c2)OCO3)CC1 (stereo not given) | inactive

Source: PubChem BioAssay AID837 (The Scripps Research Institute Molecular Screening Center, 2007)
